# Experimental data published in ChEMBL document CHEMBL3988442, “University of Dundee, Small-Polar-MMV Screening Library” (2021).
# For some of these results: Entries with a potency or affinity are not part of this list.
# Tests used:
# Set-up in all cases: scale not given: direction of the effect not stated beside the values
# [1] = biological target: Protein translocase subunit SecA (Escherichia coli (strain K12)) (UniProt P10408); assay: Assay to Identify E. coli SecA ATPase Inhibitors; type: functional; details: 30 µM
# Protein translocase subunit SecA (Escherichia coli (strain K12)), sequence (P10408 whole entry): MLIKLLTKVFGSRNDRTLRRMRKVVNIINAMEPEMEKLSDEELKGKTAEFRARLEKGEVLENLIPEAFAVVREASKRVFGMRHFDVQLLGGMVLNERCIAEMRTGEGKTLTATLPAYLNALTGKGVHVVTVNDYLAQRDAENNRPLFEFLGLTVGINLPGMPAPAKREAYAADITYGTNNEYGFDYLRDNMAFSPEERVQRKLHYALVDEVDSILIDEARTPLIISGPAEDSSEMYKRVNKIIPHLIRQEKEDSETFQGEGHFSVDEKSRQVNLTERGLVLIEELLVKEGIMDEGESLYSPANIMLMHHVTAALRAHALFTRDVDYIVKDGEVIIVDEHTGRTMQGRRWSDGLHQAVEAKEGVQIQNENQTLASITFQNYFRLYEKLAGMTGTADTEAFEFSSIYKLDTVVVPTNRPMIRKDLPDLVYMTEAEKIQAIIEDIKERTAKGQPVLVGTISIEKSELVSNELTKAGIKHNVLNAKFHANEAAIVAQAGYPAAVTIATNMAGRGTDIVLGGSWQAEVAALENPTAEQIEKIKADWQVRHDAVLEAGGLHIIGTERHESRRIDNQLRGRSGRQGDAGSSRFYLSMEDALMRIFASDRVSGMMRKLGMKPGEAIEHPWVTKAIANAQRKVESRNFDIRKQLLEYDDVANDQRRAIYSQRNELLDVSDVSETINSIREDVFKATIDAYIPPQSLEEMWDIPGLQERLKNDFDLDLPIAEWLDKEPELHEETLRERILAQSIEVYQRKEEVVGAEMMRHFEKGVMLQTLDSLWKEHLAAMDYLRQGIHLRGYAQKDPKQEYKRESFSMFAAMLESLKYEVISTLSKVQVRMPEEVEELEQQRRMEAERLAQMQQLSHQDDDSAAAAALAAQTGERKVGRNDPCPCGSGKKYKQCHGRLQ
# [2] = biological target: T1, Ubiquitin-activating enzyme e1, putative (Leishmania donovani (strain BPK282A1)) (UniProt E9BSI1); assay: Leishmania donovani Ubiquitin Activating Enzyme (LdE1); type: functional; details: 30 µM
# T1 sequence (whole entry): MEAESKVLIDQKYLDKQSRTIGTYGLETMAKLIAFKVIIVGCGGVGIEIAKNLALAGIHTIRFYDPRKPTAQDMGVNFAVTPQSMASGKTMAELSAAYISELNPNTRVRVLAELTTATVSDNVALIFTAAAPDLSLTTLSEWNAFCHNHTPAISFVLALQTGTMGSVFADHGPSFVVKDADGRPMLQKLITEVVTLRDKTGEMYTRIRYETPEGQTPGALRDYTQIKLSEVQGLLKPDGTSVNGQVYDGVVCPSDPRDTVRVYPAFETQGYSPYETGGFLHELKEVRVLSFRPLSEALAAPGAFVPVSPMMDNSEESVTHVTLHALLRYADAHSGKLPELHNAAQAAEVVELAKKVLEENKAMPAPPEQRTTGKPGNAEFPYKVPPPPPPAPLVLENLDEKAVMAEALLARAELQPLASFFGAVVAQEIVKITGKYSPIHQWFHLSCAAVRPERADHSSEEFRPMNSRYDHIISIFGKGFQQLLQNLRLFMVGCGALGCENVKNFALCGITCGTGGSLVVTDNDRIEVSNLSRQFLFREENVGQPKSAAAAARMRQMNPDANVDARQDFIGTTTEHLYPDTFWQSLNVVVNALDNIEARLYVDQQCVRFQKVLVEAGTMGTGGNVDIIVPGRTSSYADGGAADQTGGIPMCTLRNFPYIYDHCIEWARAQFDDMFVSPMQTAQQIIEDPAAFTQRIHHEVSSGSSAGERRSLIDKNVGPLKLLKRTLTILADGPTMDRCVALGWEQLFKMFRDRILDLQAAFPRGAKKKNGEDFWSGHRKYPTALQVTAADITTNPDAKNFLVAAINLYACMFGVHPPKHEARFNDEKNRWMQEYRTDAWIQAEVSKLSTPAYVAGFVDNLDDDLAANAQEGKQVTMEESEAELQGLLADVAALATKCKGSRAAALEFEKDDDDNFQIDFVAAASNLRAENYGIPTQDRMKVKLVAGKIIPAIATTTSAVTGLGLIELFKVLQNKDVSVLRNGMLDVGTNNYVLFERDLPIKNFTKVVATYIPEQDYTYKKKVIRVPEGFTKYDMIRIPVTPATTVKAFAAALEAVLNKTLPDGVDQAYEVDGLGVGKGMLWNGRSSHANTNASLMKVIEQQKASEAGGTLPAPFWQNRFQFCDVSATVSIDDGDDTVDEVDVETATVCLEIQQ
# [3] = biological target: AMP-activated protein kinase, AMPK (Homo sapiens) (UniProt P54646+O43741+P54619+Q9UGJ0+Q9Y478+Q13131+Q9UGI9); assay: AMP-dependent Kinase enzyme assay. An in vitro enzyme assay that detects ADP turnover that is directly proportional to AMPK activity. This uses naive AMPK that is activated during the assay with MK-8722; type: functional; details: 30 µM
# [4] = biological target: Sialic acid-binding Ig-like lectin 9 (Homo sapiens) (UniProt Q9Y336); assay: Hs-Siglec9 ALPHAscreen SOP 20170721; details: 10 µM
# Sialic acid-binding Ig-like lectin 9 (Homo sapiens), sequence (Q9Y336 whole entry): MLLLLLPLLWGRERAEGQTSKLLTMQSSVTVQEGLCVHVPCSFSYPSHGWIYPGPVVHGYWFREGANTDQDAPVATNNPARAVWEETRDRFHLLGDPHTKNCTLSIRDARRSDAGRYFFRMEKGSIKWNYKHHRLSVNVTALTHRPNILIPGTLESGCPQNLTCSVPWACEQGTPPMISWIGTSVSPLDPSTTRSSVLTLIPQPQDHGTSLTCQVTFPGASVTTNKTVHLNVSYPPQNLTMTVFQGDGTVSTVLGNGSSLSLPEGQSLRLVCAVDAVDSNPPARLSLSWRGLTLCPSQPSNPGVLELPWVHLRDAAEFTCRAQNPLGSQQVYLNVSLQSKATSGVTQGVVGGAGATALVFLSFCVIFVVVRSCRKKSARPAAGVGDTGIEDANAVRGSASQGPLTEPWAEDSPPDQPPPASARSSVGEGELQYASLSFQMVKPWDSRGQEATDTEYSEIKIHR
# Trypanosoma cruzi = assay: Trypanosoma cruzi phosphomannomutase and mannose-1-phosphate guanylyltransferase assay; type: functional; details: 10 µM
# [5] = biological target: T2, Arginase-2, mitochondrial (Homo sapiens) (UniProt P78540); assay: in vitro enzyme assay to detect the production of urea directly proportional to the activity of Arginase II; type: functional; details: 33.3 µM; note: in the data most compounds retested in dose-response had high values
# T2 sequence (whole entry): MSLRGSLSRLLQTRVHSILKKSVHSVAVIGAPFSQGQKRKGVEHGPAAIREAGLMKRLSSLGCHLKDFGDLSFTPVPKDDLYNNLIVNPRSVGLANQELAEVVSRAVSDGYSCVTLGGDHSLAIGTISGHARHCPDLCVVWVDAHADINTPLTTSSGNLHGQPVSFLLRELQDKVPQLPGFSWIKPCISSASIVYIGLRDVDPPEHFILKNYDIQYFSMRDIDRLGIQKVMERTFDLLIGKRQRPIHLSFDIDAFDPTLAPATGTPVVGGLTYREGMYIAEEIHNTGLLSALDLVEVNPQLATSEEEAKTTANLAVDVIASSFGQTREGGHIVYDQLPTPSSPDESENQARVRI
# [6] = biological target: T3, Proteasome subunit beta (Trypanosoma cruzi) (UniProt O96673); assay: Trypanosoma cruzi proteasome chymotrypsin-like activity (TcProtChymo) assay.; note: in the data most compounds retested in dose-response had high values; type: functional; details: 9.37 µM
# T3 sequence (whole entry): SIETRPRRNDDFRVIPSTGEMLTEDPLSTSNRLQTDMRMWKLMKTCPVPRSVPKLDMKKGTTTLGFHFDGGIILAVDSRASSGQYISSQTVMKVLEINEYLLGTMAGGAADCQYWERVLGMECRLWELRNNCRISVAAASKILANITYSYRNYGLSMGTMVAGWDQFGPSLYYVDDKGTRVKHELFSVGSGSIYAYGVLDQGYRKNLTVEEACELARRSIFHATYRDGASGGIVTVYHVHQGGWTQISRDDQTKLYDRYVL
# Homo sapiens = species on record: Homo sapiens; assay: To identify inhibition of the IFN signalling (Jak-Stat) pathway via expression of an eGFP reporter gene under the control of an IFN-stimulated response element (ISRE) containing MxA promoter.; type: functional; details: 30 µM
# [7] = biological target: T4, Tyrosyl-tRNA synthetase, putative (Trypanosoma cruzi (strain CL Brener)) (UniProt Q4DSP6); assay: Trypanosoma cruzi tyrosyl tRNA synthetase (TcYRS) _High Tyrosine SOP; type: functional; details: 30 µM; note: in the data most compounds retested in dose-response had high values
# T4 sequence (whole entry): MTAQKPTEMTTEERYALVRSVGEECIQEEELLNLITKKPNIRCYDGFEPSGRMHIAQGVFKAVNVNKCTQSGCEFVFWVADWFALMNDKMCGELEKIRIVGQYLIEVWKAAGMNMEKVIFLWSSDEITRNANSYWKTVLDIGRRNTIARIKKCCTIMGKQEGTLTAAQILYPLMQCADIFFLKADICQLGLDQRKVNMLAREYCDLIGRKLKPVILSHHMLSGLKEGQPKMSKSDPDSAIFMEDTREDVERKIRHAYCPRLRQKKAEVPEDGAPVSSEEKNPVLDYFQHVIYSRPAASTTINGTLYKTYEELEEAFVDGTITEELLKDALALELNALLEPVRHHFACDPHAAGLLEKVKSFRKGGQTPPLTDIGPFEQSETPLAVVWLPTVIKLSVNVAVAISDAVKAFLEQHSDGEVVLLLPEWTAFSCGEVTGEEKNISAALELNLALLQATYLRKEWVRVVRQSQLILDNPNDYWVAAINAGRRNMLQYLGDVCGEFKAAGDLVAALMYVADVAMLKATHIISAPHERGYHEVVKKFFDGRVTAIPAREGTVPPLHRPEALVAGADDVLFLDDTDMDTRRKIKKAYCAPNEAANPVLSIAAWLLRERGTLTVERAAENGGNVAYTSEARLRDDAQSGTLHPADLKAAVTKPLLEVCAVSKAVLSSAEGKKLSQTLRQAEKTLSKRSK
# [8] = biological target: T4, Tyrosyl-tRNA synthetase, putative (Trypanosoma cruzi (strain CL Brener)); assay: Trypanosoma cruzi tyrosyl tRNA synthetase (TcYRS) SOP; type: functional; details: 30 µM
# [9] = biological target: Chromo domain-containing protein 1 (Saccharomyces cerevisiae (strain ATCC 204508 / S288c) (Baker's yeast)) (UniProt P32657); assay: ScCHD-1 Enzyme Inhibition Assay; type: functional; details: 30 µM; note: in the data most compounds retested in dose-response had high values
# Chromo domain-containing protein 1 (Saccharomyces cerevisiae (strain ATCC 204508 / S288c) (Baker's yeast)), sequence (P32657 whole entry, the tested form may be a part): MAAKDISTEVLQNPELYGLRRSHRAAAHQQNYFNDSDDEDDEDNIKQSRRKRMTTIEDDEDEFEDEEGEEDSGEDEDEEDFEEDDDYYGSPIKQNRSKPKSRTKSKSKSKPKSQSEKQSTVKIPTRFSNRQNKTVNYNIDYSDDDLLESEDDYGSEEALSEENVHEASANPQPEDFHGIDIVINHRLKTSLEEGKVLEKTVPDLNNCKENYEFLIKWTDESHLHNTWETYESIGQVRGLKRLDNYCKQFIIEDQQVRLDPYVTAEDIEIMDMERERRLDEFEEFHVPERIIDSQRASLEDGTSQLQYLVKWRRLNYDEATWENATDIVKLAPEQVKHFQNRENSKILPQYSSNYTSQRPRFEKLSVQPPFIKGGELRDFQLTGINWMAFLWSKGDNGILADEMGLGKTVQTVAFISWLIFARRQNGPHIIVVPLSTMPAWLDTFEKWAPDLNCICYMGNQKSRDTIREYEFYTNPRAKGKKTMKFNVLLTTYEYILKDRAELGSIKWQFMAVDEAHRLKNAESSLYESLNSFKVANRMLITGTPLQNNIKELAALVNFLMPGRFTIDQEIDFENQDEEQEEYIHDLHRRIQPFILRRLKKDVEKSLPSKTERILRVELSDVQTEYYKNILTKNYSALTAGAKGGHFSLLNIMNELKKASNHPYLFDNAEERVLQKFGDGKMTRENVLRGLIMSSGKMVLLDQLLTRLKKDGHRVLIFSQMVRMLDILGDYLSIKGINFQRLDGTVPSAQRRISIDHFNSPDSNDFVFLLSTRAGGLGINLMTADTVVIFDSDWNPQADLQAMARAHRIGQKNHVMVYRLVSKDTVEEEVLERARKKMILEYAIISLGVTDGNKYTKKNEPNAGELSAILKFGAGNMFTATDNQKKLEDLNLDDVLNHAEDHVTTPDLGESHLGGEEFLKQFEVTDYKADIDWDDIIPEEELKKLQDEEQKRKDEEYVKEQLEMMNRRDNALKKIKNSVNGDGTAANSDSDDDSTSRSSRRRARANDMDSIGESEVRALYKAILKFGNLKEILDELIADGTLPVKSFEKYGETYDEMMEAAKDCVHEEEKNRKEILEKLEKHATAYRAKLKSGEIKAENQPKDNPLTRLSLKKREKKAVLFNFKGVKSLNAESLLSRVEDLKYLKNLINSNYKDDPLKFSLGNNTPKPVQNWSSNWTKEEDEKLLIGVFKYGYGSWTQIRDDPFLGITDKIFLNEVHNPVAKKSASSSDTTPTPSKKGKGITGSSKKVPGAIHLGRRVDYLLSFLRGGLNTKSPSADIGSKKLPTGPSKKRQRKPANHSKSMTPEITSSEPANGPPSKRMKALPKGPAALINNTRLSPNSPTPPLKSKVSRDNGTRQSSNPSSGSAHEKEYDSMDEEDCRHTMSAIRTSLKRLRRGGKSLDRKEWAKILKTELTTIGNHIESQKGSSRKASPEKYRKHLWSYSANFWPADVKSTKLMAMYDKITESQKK
SMILES,Percent Effect [1],Percent Effect [2],Percent Effect [3],Percent Effect [4],Percent Effect (Trypanosoma cruzi),Percent Effect [5],Percent Effect [6],Percent Effect (Homo sapiens),Percent Effect [7],Percent Effect [8],Percent Effect [9]
CCN1CCCC1CN(CCN(C)C)S(=O)(=O)c1ccc(C#N)cc1 (stereo unspecified),-3.88%,5.48%,-10.9%,21.3%,4.5%,0.909%,3.73%,3.29%,4.3%,15%,-5.33%
O=C(c1cccn2ccnc12)N1CCCN(c2cccnn2)CC1,-3.74%,-5.2%,6.04%,5.27%,4.8%,1.9%,-0.404%,-11.5%,0.952%,2.35%,-10.1%
CCc1nc(C2CCCN2CC(=O)Nc2c(C)n[nH]c2C)no1 (stereo unspecified),1.31%,-2.6%,-3.26%,6.7%,-5.62%,5.34%,3.38%,16.5%,1.94%,7.32%,-0.363%
NC(=O)C1CCN(C(=O)c2cccc(CN3CCOCC3)c2)CC1,-0.727%,6.94%,4.41%,25.6%,4.57%,2.21%,0.702%,-3.07%,1.05%,0%,79%
CCOc1ccccc1CSc1nnc(CC2CCS(=O)(=O)C2)n1C (stereo unspecified),-2.9%,2.7%,-1.67%,1.02%,-3.42%,1.74%,9.19%,5.04%,3.23%,11.1%,-8.57%
Cc1cccc(CN2C(=O)CO[C@@H]3CN(Cc4nccn4C)C[C@H]32)c1,0.226%,10.8%,-0.86%,-6.69%,3.91%,25.8%,20.5%,12.6%,9.9%,18.3%,-3.16%
CC(NC1(CNC(=O)Cn2cccn2)CCOCC1)c1ccccc1 (stereo unspecified),-5.93%,13.5%,-3.26%,21.8%,6.35%,3.72%,9.01%,-4.77%,0%,16.1%,-5.87%
Cc1cc(C)c(CNC(=O)N2CCN(c3cnccn3)CC2)c(=O)[nH]1,-7.87%,18.4%,-1.35%,2.54%,6.96%,-1.53%,12.2%,11.3%,3.43%,9.76%,-9.64%
CC(C)c1noc(CN(Cc2cccs2)C2CC2)n1,-4.69%,-5.2%,7.3%,44.2%,-5.61%,4.14%,5.16%,18.1%,-4.3%,-8.64%,2.56%
CN(Cc1ccc(Cl)c(Cl)c1)C(=O)CNC(N)=O,-3.49%,10.5%,9.37%,-5.68%,3.6%,-13%,17.4%,2.07%,4.25%,15.6%,-1.83%
Cc1noc(C)c1CNC(=O)N1CCN(Cc2cscn2)CC1,-5.7%,15.8%,-5.03%,9.82%,5.45%,0.766%,3.51%,-2.83%,6.37%,17.1%,-14.9%
